Data: PubChem BioAssay (Tox21)
Results filed as inconclusive are left out. Calls of active or inactive are those of the source. Calls follow the shape of the full dose curve.

biological target: Thyrotropin receptor (Homo sapiens) (UniProt P16473); assay: qHTS assay to identify small molecule agonists of the thyroid stimulating hormone receptor (TSHR) signaling pathway (AID 1224843); settings: TSHR-HEK293 cells, cAMP HTRF, agonist mode, 30 min; series mostly up to 92.4 µM; also: nearly all actives have a fitted effect of over 45% in size
Sequence (P16473 whole entry, looked up): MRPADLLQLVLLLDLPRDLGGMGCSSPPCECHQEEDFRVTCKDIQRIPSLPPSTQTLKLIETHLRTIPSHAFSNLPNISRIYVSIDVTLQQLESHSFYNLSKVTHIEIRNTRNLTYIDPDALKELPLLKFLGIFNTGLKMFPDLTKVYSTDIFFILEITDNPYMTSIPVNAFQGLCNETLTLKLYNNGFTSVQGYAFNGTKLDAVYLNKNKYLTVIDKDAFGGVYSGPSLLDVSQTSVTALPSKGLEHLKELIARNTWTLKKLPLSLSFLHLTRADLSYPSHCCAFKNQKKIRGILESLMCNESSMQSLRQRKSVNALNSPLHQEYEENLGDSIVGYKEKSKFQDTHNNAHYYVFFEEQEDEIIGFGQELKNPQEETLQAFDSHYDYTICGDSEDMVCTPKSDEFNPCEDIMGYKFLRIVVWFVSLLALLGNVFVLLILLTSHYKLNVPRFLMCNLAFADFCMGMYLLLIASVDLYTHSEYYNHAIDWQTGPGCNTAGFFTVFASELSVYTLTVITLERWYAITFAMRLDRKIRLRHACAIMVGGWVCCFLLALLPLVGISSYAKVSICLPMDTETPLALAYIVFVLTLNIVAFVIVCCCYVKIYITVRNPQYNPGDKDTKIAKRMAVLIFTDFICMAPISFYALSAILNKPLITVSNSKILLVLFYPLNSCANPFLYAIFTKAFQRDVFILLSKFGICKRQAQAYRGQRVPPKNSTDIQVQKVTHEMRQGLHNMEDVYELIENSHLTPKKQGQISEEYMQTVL
Outline: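 HEK293 cells stably bearing the thyrotropin receptor were plated at 800 cells/well and challenged with compound (30 min, RT). Accumulated cAMP was quantified via cAMP-d2 competing for cryptate-tagged antibody.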

Row | Compound | outcome
1 | Cc1ccc(S(=O)(=O)N=C=O)cc1 | inactive
2 | O=C1C(c2[nH]c3ccccc3c2O)=Nc2ccccc21 | inactive
3 | C=Cc1ccc(C)cc1 | inactive
4 | CCCCCCCCCCCCCCCCO | inactive
5 | CCOCC(=O)O | inactive
6 | N#Cc1ccccc1 | inactive
7 | CCCCOC(=O)c1ccc(N)cc1 | inactive
8 | O=C(O)c1ccc(C(=O)O)c(C(=O)O)c1 | inactive
9 | C[C@]12CC[C@@H]3c4ccc(O)cc4CC[C@H]3[C@@H]1C[C@@H](O)[C@@H]2O | inactive
10 | O=[N+]([O-])c1ccc2nc[nH]c2c1 | inactive
11 | CCNC(=S)NCC | inactive
12 | COc1cc(OC)c(C(=O)CCCN2CCCC2)c(OC)c1 | inactive
13 | CC(C)c1cccc(C(C)C)c1 | inactive
14 | C=CC(=O)OCCC(=O)O | inactive
15 | CCO[Si](CCCN)(OCC)OCC | inactive
16 | O=C(OCC1CCC2OC2C1)C1CCC2OC2C1 (stereo not drawn) | inactive
17 | COc1ccc(C)cc1N | inactive

Row | Compound | outcome
18 | CSc1ccc(Cl)cc1 | inactive
19 | C=CC[N+](C)(C)CC=C | inactive
20 | OCc1cccc(Oc2ccccc2)c1 | inactive
21 | CC(C)CCCCCCCOC(=O)CCCCC(=O)OCCCCCCCC(C)C | inactive
22 | CCCCCCC=O | inactive
23 | C=CCCCCCCCCC(=O)O | inactive
24 | COCCCN | inactive
25 | CCOC(=O)n1ccn(C)c1=S | inactive
26 | C=C(C)C(=O)OCC(C)C | inactive
27 | CC1(C)CC(N)CC(C)(CN)C1 (stereo not drawn) | inactive
28 | COc1ccccc1OCC(O)CO (stereo not drawn) | inactive
29 | CCCCC(C=O)CC (stereo not drawn) | inactive
30 | C=C(C)CNCC | inactive
31 | CC(C)(C)c1cc(Cc2cc(C(C)(C)C)c(O)c(C(C)(C)C)c2)cc(C(C)(C)C)c1O | inactive
32 | Clc1ccccn1 | inactive
33 | CC(C)=CCl | inactive
